# Data reported in PubChem BioAssay AID1259418 (Broad Institute, 2018).
# Out of some 3,400 compounds screened, about 840 (25%) were called active. Inconclusive results (about 11%) are left out.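 How the source made its calls: active means fitted half-maximal concentration of signal decrease at or below twice the sample's top tested concentration; inconclusive means flat curve between -70 and -30 percent, or poor fit; inactive means flat within 30 percent, signal rise, or potency above limit.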 Not all results are given here. Results with a measured potency or affinity are listed apart.
# Experiment: inhibitors of Toxoplasma growth in IFN-γ-primed HeLa – cell-based, ME49Luc, luciferase, 72 h, dose response (AID 1259418)
# Settings: T. gondii ME49Luc in IFN-y HeLa, stronger effect = lower value, -100% = high-dose IFN-γ control wells; at 19.5 µM unless noted
row,SMILES,max activity
1,CCOc1ccc(-c2nc(CN3CCN(C(=O)Nc4ccccc4C(F)(F)F)CC3)c(C)o2)cc1,13.7% [at 2.6 µM] (inactive)
2,O=C(NCCc1csc(-c2ccccc2)n1)C1CCN(C(=O)COc2ccccc2)CC1,-18.1% [at 0.68 µM] (inactive)
3,O=C(O)c1ccc(NC(=NCCc2ccccc2)N2CCN(c3ncnc4ccccc34)CC2)cc1,6.72% (inactive)
4,COc1ccc(NC(=O)Nc2ccc(-c3nc(-c4ccccc4)co3)cc2)cc1,-14% [at 0.68 µM] (inactive)
5,CCOc1ccccc1-c1nc(CN(c2ccccc2)S(=O)(=O)c2ccccc2)c(C)o1,15.6% (inactive)
6,COc1ccccc1N(Cc1nc(-c2cccc(OC)c2OC)oc1C)S(=O)(=O)c1ccccc1,3.95% (inactive)
7,CCOc1ccccc1-c1nc(CN(c2ccccc2OC)S(=O)(=O)c2ccc(C)cc2)c(C)o1,-6.32% (inactive)
8,COc1ccc(-c2nc(Cn3nnc(-c4nc(-c5ccccc5)no4)c3C)c(C)o2)cc1,11% [at 0.16 µM] (inactive)
9,Cc1ccc(NC(=O)Nc2ccc(-c3nc(-c4ccccc4)co3)cc2)cc1C,24.4% (inactive)
10,Cc1cc(-n2nnc(C(=O)N3CCC(N4CCCCC4)CC3)c2-c2ccncc2)ccc1F,-34.1% (inactive)
11,Cc1ccccc1C(=O)N1CCC2(CC1)Nc1cc(F)ccc1-n1cccc12,-6.16% [at 1.35 µM] (inactive)
12,COc1ccc(OCC(=O)N2CCC3(CC2)Nc2ccc(C)c(C)c2-n2cccc23)cc1,-9.59% [at 2.6 µM] (inactive)
13,CCOC(=O)C1CCCN(c2nc(-c3ccc(Cl)cc3)nc3ccccc23)C1 (stereo not drawn),5.87% [at 0.35 µM] (inactive)
14,Cc1noc(C)c1S(=O)(=O)N1CSC[C@@H]1C(=O)NCCc1csc(-c2ccccc2)n1,13.2% [at 1.35 µM] (inactive)
15,Cc1cccc(NC(=O)Nc2ccc(-c3nc(-c4ccc(C)cc4C)co3)cc2)c1,-13.9% [at 0.16 µM] (inactive)
16,COc1ccccc1-c1noc(-c2nnn(Cc3nc(-c4cccc(Cl)c4)oc3C)c2C)n1,9.3% [at 0.16 µM] (inactive)
17,CCc1nc(OCC(=O)Nc2ccccc2C(F)(F)F)c2ccccc2n1,15.4% [at 2.6 µM] (inactive)
18,Cc1ccc(-c2coc(-c3ccc(NC(=O)NCc4ccccc4)cc3)n2)c(C)c1,5.28% [at 0.16 µM] (inactive)
19,COc1ccc(-c2nc(Cn3nnc(-c4nc(-c5ccccn5)no4)c3C)c(C)o2)cc1,-5.61% [at 10 µM] (inactive)
20,COc1ccccc1-c1nc(C)c(-c2ccc(SCc3ccccc3)nn2)s1,-5.61% [at 0.68 µM] (inactive)
21,COc1ccc2c(c1)NC1(CCN(C(=O)c3ccc(Br)cc3)CC1)c1cccn1-2,15.6% [at 0.68 µM] (inactive)
22,Cc1cccc(Cn2c(CN3CCC(C(=O)NCCCN4CCCC4=O)CC3)cc3ccccc32)c1,13.5% (inactive)
23,Cc1ccc(Cn2c(CN3CCC(C(=O)N4CCCC4)CC3)cc3ccccc32)cc1,17.8% [at 2.6 µM] (inactive)
24,O=C(NCCCN1CCCC1=O)C1CCN(Cc2cc3ccccc3n2Cc2ccccc2)CC1,-6.87% [at 2.6 µM] (inactive)
25,O=C(NCc1cccnc1)C1CCN(Cc2cc3ccccc3n2Cc2cccc(Cl)c2)CC1,-5.31% [at 5 µM] (inactive)

row,SMILES,max activity
1,O=C(NCCN1CCCC1)C1CCN(Cc2cc3ccccc3n2Cc2cccc(Cl)c2)CC1,-8.03% [at 1.35 µM] (inactive)
2,O=C(C1CCN(Cc2cc3ccccc3n2Cc2cccc(Cl)c2)CC1)N1CCCC1,-6.26% [at 1.35 µM] (inactive)
3,CC(C)C(=O)Nc1ccc(-c2nc(-c3ccccc3)co2)cc1,-22.2% [at 10 µM] (inactive)
4,Cc1ccc(OCC(=O)Nc2ccc(-c3nc(-c4cc(C)ccc4C)co3)cc2)cc1,6.76% [at 10 µM] (inactive)
5,CCc1ccccc1Nc1ncnc2c1cnn2-c1ccc(C)cc1C,12.3% [at 0.68 µM] (inactive)
6,COc1ccc(OC)c(S(=O)(=O)N2CCC[C@@H]2C(=O)NCCc2csc(C)n2)c1,4.67% (inactive)
7,COc1cccc(-c2nc3c(s2)CN(S(=O)(=O)c2ccc(C(C)C)cc2)CC3)c1,-7.98% [at 2.6 µM] (inactive)
8,Cc1cccc(-c2nc(Cn3nnc(-c4nc(-c5ccc(F)cc5)no4)c3C)c(C)o2)c1,16.4% [at 10 µM] (inactive)
9,OC[C@H]1O[C@@H](n2cnc3c(NC4CCCC4)nc(Cl)nc32)[C@H](O)[C@@H]1O,22.4% (inactive)
10,Cc1ccc2[nH]c(C(=O)N3CCCC3)c(NC(=O)c3ccc(Cl)cc3)c2c1,45.1% [at 5 µM] (inactive)
11,COc1ccccc1-c1nc(Cn2nnc(-c3nc(-c4ccc(C)c(C)c4)no3)c2C)c(C)o1,8.96% [at 0.68 µM] (inactive)
12,Cc1cccc(C(=O)Nc2c(C(=O)N3CCN(c4ccccn4)CC3)[nH]c3ccc(C)cc23)c1,-10.7% [at 5 µM] (inactive)
13,CN(C)CCOCC12CCCOC1CCN(C(=O)c1cccn1C)C2 (stereo not drawn),9.21% (inactive)
14,O=C(CC1Nc2c3ccccc3nc(=S)n2C1=O)NC1CCCCC1 (stereo not drawn),24.9% [at 0.68 µM] (inactive)
15,O=C(Cn1c(=O)c(S(=O)(=O)c2ccccc2)cc2ccccc21)NCc1ccco1,8.5% [at 0.16 µM] (inactive)
16,CCN1CCCC1CNC(=O)C1CCN(Cc2cc3ccccc3n2Cc2ccccc2C)CC1 (stereo not drawn),14% [at 2.6 µM] (inactive)
17,Cc1cccc(Cn2c(CN3CCC(C(=O)NCc4cccnc4)CC3)cc3ccccc32)c1,15.7% [at 10 µM] (inactive)
18,O=C(NCc1cccnc1)C1CCN(Cc2cc3ccccc3n2Cc2ccccc2)CC1,21.3% [at 1.35 µM] (inactive)
19,CCN1CCCC1CNC(=O)C1CCN(Cc2cc3ccccc3n2Cc2cccc(Cl)c2)CC1 (stereo not drawn),22% [at 10 µM] (inactive)
20,O=C(C1CCN(Cc2cc3ccccc3n2Cc2cccc(F)c2)CC1)N1CCCC1,8.62% (inactive)
21,CCN1CCCC1CNC(=O)C1CCN(Cc2cc3ccccc3n2Cc2ccc(Cl)cc2)CC1 (stereo not drawn),9.45% (inactive)
22,O=C(NCc1cccnc1)C1CCN(Cc2cc3ccccc3n2Cc2cccc(F)c2)CC1,12.1% [at 0.16 µM] (inactive)
23,CCc1nc(OCC(=O)Nc2ccc(Cl)c(Cl)c2)c2ccccc2n1,-17.2% (inactive)
24,Cc1ccc(CNC(=O)Nc2ccc(-c3nc(-c4cc(C)ccc4C)co3)cc2)cc1,-8.13% [at 5 µM] (inactive)
25,COc1ccc(CC(=O)N2CCC3(CC2)Nc2cc(OC)ccc2-n2cccc23)cc1,20.2% [at 10 µM] (inactive)

row,SMILES,max activity
1,COc1ccc(-c2nc(Nc3ccc(Br)cc3F)c3ccccc3n2)cc1,21.7% (inactive)
2,O=C(NCCc1csc(-c2ccccc2)n1)[C@H]1CSCN1C(=O)COc1ccccc1,9.43% (inactive)
3,Cc1ccc2c(c1C)-n1cccc1C1(CCN(C(=O)c3cccc(Cl)c3)CC1)N2,6.45% (inactive)
4,O=C(C1CCCCC1)N1[C@H](CO)[C@@H]2c3ccccc3N(S(=O)(=O)c3ccccc3)C[C@@H]21,26.4% (inactive)
5,O=C(C1CCCCC1)N1[C@@H](CO)[C@@H]2c3ccccc3N(S(=O)(=O)c3ccccc3)C[C@@H]21,38.7% (inactive)
6,O=C(NCc1cncc2c1CCN(Cc1cccc(F)c1)C2)C1CC1,11.5% (inactive)
7,O=C(CCc1ccccc1)Nc1ccc(-c2nc(-c3ccccc3)co2)cc1,120% [at 10 µM] (inactive)
8,O=C(c1cccc(F)c1)N1CCCCN2[C@H](CO)[C@H](c3ccc(C#CC4(O)CCCC4)cc3)[C@H]2C1,-28.8% [at 21 µM] (inactive)
9,O=C(Nc1cccc(F)c1)N1CCCCN2[C@H](C1)[C@@H](c1ccc(C#Cc3cccnc3)cc1)[C@@H]2CO,-8.44% [at 0.6 µM] (inactive)
10,O=C(c1cccc(F)c1)N1CCCCN2[C@H](C1)[C@H](c1ccc(C#CC3(O)CCCC3)cc1)[C@@H]2CO,-13.9% [at 2.6 µM] (inactive)
11,CCN(CCCNc1nc(-c2ccc(OC)cc2)nc2ccccc12)c1cccc(C)c1,21.1% (inactive)
12,COc1ccc(NC(=O)CN2CCC3(CC2)N=C(c2ccc(F)cc2)C(=O)N3)c(OC)c1,-31.1% [at 0.35 µM] (inactive)
13,COc1ccc(-c2nc(N3CCN(Cc4ccc5c(c4)OCO5)CC3)c3ccccc3n2)cc1,17.4% [at 2.6 µM] (inactive)
14,Cc1ccc(N2CCN(c3nc(-c4ccc(Cl)cc4)nc4ccccc34)CC2)c(C)c1,25.4% (inactive)
15,CCOc1ccccc1NC(=O)COc1nc(CC)nc2ccccc12,-13.2% [at 0.35 µM] (inactive)
16,O=C(NC1CCCC1)N1CCCCN2[C@@H](CO)[C@@H](c3ccc(-c4cccnc4)cc3)[C@@H]2C1,33.9% (inactive)
17,O=C(NC1CCCC1)N1CCCCN2[C@H](CO)[C@@H](c3ccc(-c4cccnc4)cc3)[C@H]2C1,11.4% (inactive)
18,COc1ccc(-c2nc(NC(C)CCc3ccccc3)c3ccccc3n2)cc1 (stereo not drawn),13.7% (inactive)
19,CCOc1ccc(S(=O)(=O)N2CCc3nc(-c4ccc(OC)cc4)sc3C2)cc1,-25.8% [at 0.16 µM] (inactive)
20,Cc1nc(-c2ccc(F)cc2)sc1-c1ccc(SCc2ccccc2F)nn1,-39.8% (inactive)
21,Clc1ccc(-c2nc(NCCCN3CCc4ccccc4C3)c3ccccc3n2)cc1,-15.5% [at 0.16 µM] (inactive)
22,Cc1nc(OCC(=O)Nc2ccc(F)c(Cl)c2)c2ccccc2n1,21% [at 0.68 µM] (inactive)
23,COC(=O)/C=c1\sc2nc(=O)c(C)nn2c1=O,25.1% [at 10 µM] (inactive)
